This is a sample that favours compounds with a hit; in the whole collection about 11% have one here.
HEK293 tox – HEK 293 cell cytotoxicity; HEK 293 viability, ATP luminescence (CellTiter-Glo), 48-72 h; Potency, µM (titrated, usually from 115 µM), hits mostly inhibitors; 94,000 compounds, 6.6% hits; AID 1345083; note: nearly all actives have a fitted effect of over 60% in size
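CellTiter-Glo luminescence (cellular ATP) was read after 48 or 72 hr of compound exposure at 37 degree Celsius. Cells were HEK 293 plated at 250 cells/well.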
hNpr1 antagonist – antagonists of human natriuretic peptide receptor Npr1; HEK293 hNpr1 GloSensor cGMP, ANP-stimulated luminescence; P16066; Potency, µM (highest dose often 46.3 µM), actives largely listed as inhibitors; 76,000 compounds, 1.6% hits; calls by dose curve; note: nearly all actives have a fitted effect of over 60% in size
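Compound pre-incubated 30 min at room temperature on GloSensor-loaded HEK293 cells stably carrying hNpr1 and the pGS-40F cGMP biosensor. Stimulation uses hNppA at 0.1 nM final; luminescence is taken at baseline and 20 min post-agonist.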
3T3 cytotox – kills NIH 3T3 cells | NIH 3T3 viability, CellTiter-Glo ATP luminescence, 48-72 h | Potency, µM (titrated, usually from 96.7 µM), actives largely listed as inhibitors | 94,000 compounds, 4.3% hits; note: nearly all actives have a fitted effect of over 55% in size
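NIH 3T3 cells at 400 cells/well received 23 nL of compound by pintool and were incubated 48 or 72 h at 37 °C. Viability was read as ATP-coupled CellTiter-Glo luminescence.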
Luciferase inh – blocks purified firefly luciferase enzyme activity; Potency, µM (top dose mostly 115 µM), most hits filed as inhibitors; purified P. pyralis luciferase, luminescence, biochemical; 76,000 compounds, 2.5% hits; AID 1347043; P08659; note: nearly all actives have a fitted effect of over 65% in size
Target sequence (P08659 whole entry, looked up): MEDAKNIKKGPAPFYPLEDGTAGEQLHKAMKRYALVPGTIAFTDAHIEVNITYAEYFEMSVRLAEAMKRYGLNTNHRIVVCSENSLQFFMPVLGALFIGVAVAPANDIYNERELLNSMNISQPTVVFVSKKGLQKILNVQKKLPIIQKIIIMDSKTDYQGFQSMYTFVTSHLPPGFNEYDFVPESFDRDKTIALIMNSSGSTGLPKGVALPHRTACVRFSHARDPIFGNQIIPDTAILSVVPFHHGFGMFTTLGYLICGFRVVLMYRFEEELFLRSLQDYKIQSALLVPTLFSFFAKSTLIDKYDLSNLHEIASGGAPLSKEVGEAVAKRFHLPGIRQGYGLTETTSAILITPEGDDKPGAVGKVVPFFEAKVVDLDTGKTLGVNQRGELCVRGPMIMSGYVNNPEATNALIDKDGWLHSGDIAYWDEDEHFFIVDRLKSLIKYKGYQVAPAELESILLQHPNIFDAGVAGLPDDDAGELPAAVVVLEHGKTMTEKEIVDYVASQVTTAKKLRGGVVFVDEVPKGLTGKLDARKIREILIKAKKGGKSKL
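Biochemical qHTS: compound (6-point titration) added to 10uM D-luciferin plus 10uM ATP in Tris acetate pH 7.5 buffer with Mg, Tween-20 and BSA, then purified enzyme at 10nM; light output imaged.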
Each line names hits and unclear results; the compound was inactive in the other large screens; ! = a repeat was not active. Unless noted, calls come from the whole dose curve; as a rule, active = well fitted curve in the direction sought with a large enough effect; inconclusive = small, poorly fitted or top-dose-only effect, or another doubt; inactive = no such curve, though single readings can be large; an effect the other way counts as inactive or inconclusive.

COc1ccccc1-c1cccc(CN2CCC(N[S+](=O)([O-])c3c(C)noc3C)CC2)c1	HEK293 tox 35µM, 3T3 cytotox 35µM (no result: hNpr1 antagonist, Luciferase inh)
COc1cccc(Nc2ncc3c(n2)C(C)(C(=O)NCC2CC2)CC3)c1 (stereo not drawn)	HEK293 tox 50µM, 3T3 cytotox inconclusive
COc1ccccc1C(=O)N1CCC(CCOc2ccc(C)cc2)C1 (stereo not drawn)	HEK293 tox 40µM, hNpr1 antagonist inconclusive, 3T3 cytotox inconclusive
Cc1nc(-c2cnccn2)n(CC(=O)Nc2cccc(Cl)c2)c(=O)c1C	HEK293 tox inconclusive
O=C(Nc1ccccc1)NC1CCN(c2ccc3nnc(C4CC4)n3n2)C1 (stereo not drawn)	none (no result: hNpr1 antagonist, Luciferase inh)
NC(Cc1ccccc1)C(=O)N1CCC2(CC1)CN(C(=O)c1ccc(Cl)cc1)CCO2 (stereo not drawn)	none (no result: hNpr1 antagonist, Luciferase inh)
O=C(c1ccccc1)N1CCC(n2cc(-c3nc(-c4ccccc4)no3)nn2)C1 (stereo not drawn)	HEK293 tox inconclusive, hNpr1 antagonist 13µM, 3T3 cytotox inconclusive, Luciferase inh inconclusive
O=C(c1ccc(C(F)(F)F)cc1)N1CCC(C(=O)N2CCC(N3CCOC3=O)CC2)CC1	none (no result: hNpr1 antagonist, Luciferase inh)
COc1cccc(CN2CC(O)CN(C(=O)OCC(C)C)CC2=O)c1OC (stereo not drawn)	3T3 cytotox inconclusive (no result: hNpr1 antagonist, Luciferase inh)
CC1(C(=O)Nc2ccccc2F)COCc2cnc(Nc3ccccc3)nc21 (stereo not drawn)	HEK293 tox inconclusive, 3T3 cytotox inconclusive
CCc1noc(-c2nc(-c3cccc(F)c3)no2)n1	Luciferase inh 25µM
CN1c2cc(C(=O)N3CCN(c4ccc(F)cc4)CC3)ccc2C(=O)N2CCCCCC21 (stereo not drawn)	HEK293 tox 45µM, 3T3 cytotox inconclusive
CC(C)N1CCC(CCNC(=O)CCC[C@H]2NC[C@@H]3C[C@H]2CN(Cc2ccccc2)C3)CC1	none
COc1ccc(-c2ccc3ncc(Nc4ccc(CN5CCN(C)CC5)cc4)n3n2)cn1	HEK293 tox inconclusive, 3T3 cytotox inconclusive
CC(C)CN1C(=O)C(C)(C)[S+](=O)([O-])[C@H]2CN(c3ccc(Oc4ccccc4)cc3)C[C@@H]21	HEK293 tox inconclusive, 3T3 cytotox inconclusive
Cn1nc(C2CC2)cc1NC(=O)c1cccc(Cl)c1	3T3 cytotox inconclusive (no result: hNpr1 antagonist, Luciferase inh)
Cc1ccc(OCCC2CCN(C(=O)CCn3nc(C)cc3C)C2)cc1 (stereo not drawn)	HEK293 tox 50µM, hNpr1 antagonist inconclusive, 3T3 cytotox inconclusive
COc1ccc(CNC(=O)c2noc(-c3ccc(C)cc3)n2)cc1	none
O=C(CCc1ccccc1)N1CCCC(Cc2nncn2CC2CC2)C1 (stereo not drawn)	none (no result: hNpr1 antagonist, Luciferase inh)
CN1C[C@@H](NS(=O)(=O)c2ccccc2)C[C@H]1c1nc(-c2ccccn2)no1	3T3 cytotox inconclusive, Luciferase inh 22µM
CCC1=C(C(=O)OC)C(c2cccc(C)c2)N2C(CC(=O)N3CCCCC3C)=CSC2=N1 (stereo not drawn)	HEK293 tox 45µM
N#Cc1cccc(NC(=S)N[C@H]2CO[C@H]3[C@@H]2OC[C@@H]3n2nnnc2Oc2cccc(N3CCOCC3)c2)c1	HEK293 tox 44.7µM
O=C(NCc1ccccc1F)c1ccc2nc(-c3ccccn3)oc2c1	HEK293 tox 70.8µM, 3T3 cytotox inconclusive (no result: hNpr1 antagonist, Luciferase inh)
Cn1ccc(C(=O)N2CCCC(CCc3ccccc3C(F)(F)F)C2)n1 (stereo not drawn)	HEK293 tox 32µM, 3T3 cytotox inconclusive
O=C(Cc1ccccn1)NC1CCN(c2nccc(Nc3ccccc3F)n2)CC1	3T3 cytotox inconclusive (no result: hNpr1 antagonist, Luciferase inh)
Cc1ccc(C(=O)N2CCN(c3nccc(Nc4ccccc4F)n3)CC2)cc1	HEK293 tox 45µM!, 3T3 cytotox inconclusive (no result: hNpr1 antagonist, Luciferase inh)
c1cc(-c2cc3c(ccn3Cc3ccncc3)c(N3CCOCC3)n2)cc(N2CCOCC2)c1	HEK293 tox inconclusive, 3T3 cytotox 31.6µM
CC(NC(=O)C1CCN(C(=O)c2ncn3c2COC(c2ccc(F)cc2)C3)CC1)c1ccccc1 (stereo not drawn)	HEK293 tox inconclusive, Luciferase inh inconclusive
CNC(=O)[C@H]1CN(C(=O)OCc2ccccc2)[C@]2(C)C(=O)N(CCOC)c3ccccc3[C@H]12	HEK293 tox inconclusive (no result: hNpr1 antagonist, Luciferase inh)
CC(C)n1cnnc1-c1nn(C)c2c1CN(C(=O)CC1CCCC1)CC2	none
Cc1nn2c(c1-c1cccnc1N1CCOCC1)N(C(=O)Cc1ccc(Cl)cc1)CCC2	HEK293 tox inconclusive, 3T3 cytotox inconclusive
COc1cccc(NC(=O)Nc2cccc(-c3ccc(N4CCOCC4)nn3)c2)c1	HEK293 tox inconclusive, hNpr1 antagonist inconclusive, 3T3 cytotox inconclusive, Luciferase inh 1µM
COCc1ccc2c(c1)c(OC(C)(C)C(=O)NCc1ccncc1)nn2Cc1cccc(OC)c1	HEK293 tox inconclusive, 3T3 cytotox 10µM
COc1cccc(NC(=O)c2cc(-c3ccccc3C(F)(F)F)nc3c2cnn3C)c1	HEK293 tox 22µM, 3T3 cytotox inconclusive (no result: hNpr1 antagonist, Luciferase inh)
COc1cccc(OCC2CN(Cc3cccc(C(F)(F)F)c3)C(=O)c3c(ccnc3-c3ccc(OCC(=O)O)cc3)O2)c1OC (stereo not drawn)	3T3 cytotox inconclusive, Luciferase inh 45µM
CCn1cc(S(=O)(=O)N2CC3(CCCCC3)CC2COc2ccc(OC)cc2)cn1 (stereo not drawn)	HEK293 tox 31.6µM, 3T3 cytotox inconclusive (no result: hNpr1 antagonist, Luciferase inh)
COc1cccc(S(=O)(=O)NCC2Cn3cccc3C(=O)N2C)c1 (stereo not drawn)	none
O=C1CO[C@H]2CN(c3nccc(C(F)(F)F)n3)C[C@H]2N1Cc1ccc(F)cc1	HEK293 tox 100µM, 3T3 cytotox inconclusive
O=C(NCc1ccc(C(F)(F)F)cc1)C1CCCN(Cc2cccc(-c3cccs3)c2)C1 (stereo not drawn)	HEK293 tox inconclusive, 3T3 cytotox 11.2µM (no result: hNpr1 antagonist, Luciferase inh)
CN1c2cc(C(=O)Nc3cccc(OC(F)(F)F)c3)ccc2C(=O)N2CCCC21 (stereo not drawn)	HEK293 tox inconclusive, 3T3 cytotox 35µM
Cc1noc2c(NCC3CCOCC3)cc(-c3cccnc3)nc12	3T3 cytotox inconclusive
c1ccc2ncc(CN3CC[C@H](c4nc5ccccc5[nH]4)C3)cc2c1	HEK293 tox 71µM, 3T3 cytotox inconclusive
O=C(NCc1ccc2c(c1)OCO2)c1cc(-c2cc(Cl)cc(Cl)c2)c2cccn2n1	HEK293 tox inconclusive (no result: hNpr1 antagonist, Luciferase inh)
O=C(NCCC1=CCCCC1)C1CCN(C(=O)c2ncn3c2COC(c2ccccc2)C3)CC1 (stereo not drawn)	Luciferase inh 2µM
O=C(C1CCCCN1Cc1ccc(-c2cccs2)cc1)N1CCN(Cc2ccccc2)CC1 (stereo not drawn)	HEK293 tox inconclusive, 3T3 cytotox 32µM (no result: hNpr1 antagonist, Luciferase inh)
Fc1ccccc1-c1cc2c(cn1)CN(Cc1cccnc1)CCN2	HEK293 tox inconclusive, Luciferase inh 32µM
O=C1NCCCCCN(Cc2cn[nH]c2-c2cccs2)[C@H]2CCC[C@@H]12	none
O=C(NCC(F)F)c1cc(-c2cccc(C(F)(F)F)c2)c2nncn2n1	HEK293 tox inconclusive (no result: hNpr1 antagonist, Luciferase inh)
